In assay [1] the test system is RAW-Dual. In words: NF-kB SEAP reporter activity, fold change vs agonist alone; cytotoxicity flag (confluency mask): not cytotoxic; higher = enhanced NF-kB activity. An outline of the steps:
(§1)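 Library stock was pin-tooled at 50 nL into 384-well plates of RAW-Dual macrophages (50,000 cells/well, DMEM), followed 1 h later by a PRR agonist, and the cells were kept at 37 °C, 5% CO2. Supernatant collected after 20 hours was read for IRF by QuantiLuc luminescence and for NF-κB by QuantiBlue absorbance at 620 nm. Reporter activity is fold change over agonist-alone wells, and a well counted as cytotoxic when its IncuCyte confluency was below 70% of agonist controls in both mask sets.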

Assay [2] deals with RAW-Dual. The experiment in a line: NF-kB SEAP reporter activity, fold change vs agonist alone; higher = enhanced NF-kB activity. An outline of the steps: as §1
Assay [3] relates to RAW-Dual. The experiment in a line: NF-kB SEAP reporter activity, fold change vs agonist alone; cytotoxicity flag (confluency mask): cytotoxic (confluency <70% of control); higher = enhanced NF-kB activity. Summed up: as §1
The mark [4] stands for this setting: agonist: ODN 1826 (TLR9) 0.5 ug/mL.
Where [5] appears, read: agonist: Pam2CSK4 (TLR2/6) 0.1 ug/mL.
[6] abbreviates: agonist: Pam3CSK4 (TLR2/1) 0.1 ug/mL.
The mark [7] stands for this setting: library stock concentration (final ~1000-fold dilution): 10 mM, cytotoxicity flag (confluency mask): not cytotoxic, agonist: Imiquimod (TLR7) […].
Setting [8] is: library stock concentration (final ~1000-fold dilution): 10 mM, cytotoxicity flag (confluency mask): not cytotoxic, agonist: MPLA (TLR4) […].

Consider 16 compounds from the supplement of paper PMC10037445.

Molecules are shown by their SMILES. Where “and” joins values, the source holds several entries; their conditions need not be identical. Identical values can stand only once. Whole data set: some 2,900 compounds, median “NF-kB SEAP reporter activity, fold change vs agonist alone” near 0.99, cut for the highest 2% near 2.6. What follows is part of a selection rich in the highest values, with near analogues and random picks from the rest.

In the case of `CC(C)N(CCCNC(=O)Nc1ccc(C(C)(C)C)cc1)CC1OC(n2ccc3c(N)ncnc32)C(O)C1O` (stereo not given) (library stock concentration (final ~1000-fold dilution): 10 mM), the “NF-kB SEAP reporter activity” value in the assay on RAW-Dual [1] (agonist: LPS (TLR4) 0.1 ug/mL) was 0.953; in the assay with RAW-Dual [1] (setting [4]), 1.05; with RAW-Dual [1] (setting [5]), 0.991; in the assay with RAW-Dual [1] (setting [6]) it was 1.14.

In the case of `CC(C)N(CCCNC(=O)Nc1ccc(C(C)(C)C)cc1)CC1OC(n2ccc3c(N)ncnc32)C(O)C1O` (stereo not given), the “NF-kB SEAP reporter activity” value in the assay with RAW-Dual [2] (setting [7]) came to 1.02; in the assay with RAW-Dual [2] (setting [8]), 0.984.

In the case of `C=C(C)C1CCC2(C(=O)O)CCC3(C)C(CCC4C5(C)CCC(O)C(C)(C)C5CCC43C)C12` (stereo not given), the “NF-kB SEAP reporter activity” value in the assay on RAW-Dual [2] (setting [7]) amounted to 1.04; in the assay with RAW-Dual [2] (setting [8]), 1.1.

For the compound `C=C(C)C1CCC2(C(=O)O)CCC3(C)C(CCC4C5(C)CCC(O)C(C)(C)C5CCC43C)C12` (stereo not given) (library stock concentration (final ~1000-fold dilution): 10 mM), the “NF-kB SEAP reporter activity” value in the assay with RAW-Dual [1] (agonist: LPS (TLR4) 0.1 ug/mL) was 1.45; in the assay on RAW-Dual [1] (setting [4]), 0.913; in the assay on RAW-Dual [1] (setting [5]), 0.832; in the assay with RAW-Dual [1] (setting [6]) it was 1.14.

With `O=C(NCCCNc1nc(Nc2cccc(NC(=O)N3CCCC3)c2)ncc1I)c1cccs1` (library stock concentration (final ~1000-fold dilution): 10 mM), the “NF-kB SEAP reporter activity” value was 0.329 and 0.35 in the assay with RAW-Dual [3] (agonist: LPS (TLR4) 0.1 ug/mL); 0.729 and 1.48 in the assay on RAW-Dual [3] (setting [4]); 0.0917 and 0.128 with RAW-Dual [3] (setting [5]); 0.252 and 0.376 in the assay on RAW-Dual [3] (setting [6]).

`CN1CCc2cc(Nc3ncc(C4CC4)c(NCCCNC(=O)C4CCC4)n3)ccc2C1`: the “NF-kB SEAP reporter activity” value in the assay on RAW-Dual [2] (library stock concentration (final ~1000-fold dilution): 10 mM, cytotoxicity flag (confluency mask): cytotoxic (confluency <70% of control), agonist: Imiquimod (TLR7) […]) worked out at 0.243; in the assay on RAW-Dual [2] (library stock concentration (final ~1000-fold dilution): 10 mM, cytotoxicity flag (confluency mask): cytotoxic (confluency <70% of control), agonist: MPLA (TLR4) […]), 0.288.

Regarding `O=C(NCCCNc1nc(Nc2cccc(CN3CCOCC3)c2)ncc1C1CC1)C1CCC1` (library stock concentration (final ~1000-fold dilution): 10 mM), the “NF-kB SEAP reporter activity” value in the assay on RAW-Dual [1] (agonist: LPS (TLR4) 0.1 ug/mL) is 2.49 and 3.77; in the assay with RAW-Dual [1] (setting [4]) it was 0.595 and 0.333; in the assay on RAW-Dual [1] (setting [5]), 2.26 and 2.33; in the assay on RAW-Dual [1] (setting [6]), 4.25 and 3.71.

Take `CN1CCc2cc(Nc3ncc(C4CC4)c(NCCCNC(=O)C4CCC4)n3)ccc2C1` (library stock concentration (final ~1000-fold dilution): 10 mM): the “NF-kB SEAP reporter activity” value came to 0.23 in the assay with RAW-Dual [3] (agonist: LPS (TLR4) 0.1 ug/mL), 0.207 in the assay with RAW-Dual [3] (setting [4]), 0.0969 with RAW-Dual [3] (setting [5]) and 0.211 in the assay with RAW-Dual [3] (setting [6]).

Regarding `CC(C)(C)c1[nH]cnc1C=c1[nH]c(=O)c(=Cc2ccccc2)[nH]c1=O`, the “NF-kB SEAP reporter activity” value is 2.47 in the assay with RAW-Dual [2] (setting [7]) and 2.5 in the assay with RAW-Dual [2] (setting [8]).

In the case of `O=c1[nH]cnc2ccccc12`, the “NF-kB SEAP reporter activity” value turned out to be 0.847 in the assay on RAW-Dual [2] (setting [7]) and 0.983 in the assay on RAW-Dual [2] (setting [8]).

Turning to `O=c1[nH]cnc2ccccc12` (library stock concentration (final ~1000-fold dilution): 10 mM), the “NF-kB SEAP reporter activity” value with RAW-Dual [1] (agonist: LPS (TLR4) 0.1 ug/mL) was 1.14; in the assay on RAW-Dual [1] (setting [4]), 0.991; in the assay with RAW-Dual [1] (setting [5]), 1.05; in the assay with RAW-Dual [1] (setting [6]), 1.08.

For the compound `CC(C)(C)c1[nH]cnc1C=c1[nH]c(=O)c(=Cc2ccccc2)[nH]c1=O` (library stock concentration (final ~1000-fold dilution): 10 mM), the “NF-kB SEAP reporter activity” value amounted to 6.1 in the assay with RAW-Dual [1] (agonist: LPS (TLR4) 0.1 ug/mL), 3.37 in the assay with RAW-Dual [1] (setting [4]), 2.02 in the assay with RAW-Dual [1] (setting [5]) and 2.3 in the assay with RAW-Dual [1] (setting [6]).

`O=C(Nc1ccc(O)c(C(=O)O)c1)c1cccc(NC(=O)c2ccco2)c1`: the “NF-kB SEAP reporter activity” value with RAW-Dual [2] (setting [7]) was 0.942; in the assay on RAW-Dual [2] (setting [8]) it was 0.969.

On to `O=C(Nc1ccc(O)c(C(=O)O)c1)c1cccc(NC(=O)c2ccco2)c1` (library stock concentration (final ~1000-fold dilution): 10 mM), for which the “NF-kB SEAP reporter activity” value worked out at 0.971 with RAW-Dual [1] (agonist: LPS (TLR4) 0.1 ug/mL), 0.895 with RAW-Dual [1] (setting [4]), 1.05 in the assay with RAW-Dual [1] (setting [5]) and 1.06 in the assay on RAW-Dual [1] (setting [6]).

Turning to `Cl.Cl.c1cc(-c2nc3ccc(OCCCN4CCCC4)cc3o2)ccc1OCCCN1CCCC1` (library stock concentration (final ~1000-fold dilution): 1 mM), the “NF-kB SEAP reporter activity” value in the assay on RAW-Dual [1] (agonist: LPS (TLR4) 0.1 ug/mL) came to 0.935; in the assay with RAW-Dual [1] (setting [4]), 0.224; in the assay with RAW-Dual [1] (setting [5]) it was 1.11; in the assay with RAW-Dual [1] (setting [6]), 1.06.

For `Cl.Cl.c1cc(-c2nc3ccc(OCCCN4CCCC4)cc3o2)ccc1OCCCN1CCCC1`, the “NF-kB SEAP reporter activity” value in the assay with RAW-Dual [2] (library stock concentration (final ~1000-fold dilution): 1 mM, cytotoxicity flag (confluency mask): not cytotoxic, agonist: Imiquimod (TLR7) […]) turned out to be 1.27; in the assay on RAW-Dual [2] (library stock concentration (final ~1000-fold dilution): 1 mM, cytotoxicity flag (confluency mask): not cytotoxic, agonist: MPLA (TLR4) […]), 1.08.
